HP1b chromo inh – inhibitors of HP1-beta chromodomain binding to methylated histone tails; Potency, µM (doses to about 114 µM), without a hit: top-dose activity change, negative = inhibition, actives largely listed as inhibitors; actives 0.56% (n = 390,000); AlphaScreen HP1-beta / biotin-H3K9me3 peptide binding; P83916; note: nearly all actives have a fitted effect of over 70% in size
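HP1-beta protein (50 nM final) preincubated 30 min at room temperature with biotinylated H3(1-18)K9me3 peptide (50 nM) in PBS pH 7.4, 0.01% Tween-20, then compound added for 30 min. AlphaScreen streptavidin donor/nickel chelate acceptor beads (10 ug/mL final), 30 min dark, luminescence read.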
ALOX12 inh – ALOX12 (human) lipoxygenase inhibition. purified 12hLO, xylenol orange hydroperoxide absorbance. actives 1.1% (n = 580,000). Potency, µM (series often up to 108 µM), for inactives: at the top dose activity change, negative = inhibition, actives largely listed as inhibitors. P18054; note: % is set by controls: 0 for no effect and ±100 for the full control effect
Target sequence (P18054 whole entry, looked up): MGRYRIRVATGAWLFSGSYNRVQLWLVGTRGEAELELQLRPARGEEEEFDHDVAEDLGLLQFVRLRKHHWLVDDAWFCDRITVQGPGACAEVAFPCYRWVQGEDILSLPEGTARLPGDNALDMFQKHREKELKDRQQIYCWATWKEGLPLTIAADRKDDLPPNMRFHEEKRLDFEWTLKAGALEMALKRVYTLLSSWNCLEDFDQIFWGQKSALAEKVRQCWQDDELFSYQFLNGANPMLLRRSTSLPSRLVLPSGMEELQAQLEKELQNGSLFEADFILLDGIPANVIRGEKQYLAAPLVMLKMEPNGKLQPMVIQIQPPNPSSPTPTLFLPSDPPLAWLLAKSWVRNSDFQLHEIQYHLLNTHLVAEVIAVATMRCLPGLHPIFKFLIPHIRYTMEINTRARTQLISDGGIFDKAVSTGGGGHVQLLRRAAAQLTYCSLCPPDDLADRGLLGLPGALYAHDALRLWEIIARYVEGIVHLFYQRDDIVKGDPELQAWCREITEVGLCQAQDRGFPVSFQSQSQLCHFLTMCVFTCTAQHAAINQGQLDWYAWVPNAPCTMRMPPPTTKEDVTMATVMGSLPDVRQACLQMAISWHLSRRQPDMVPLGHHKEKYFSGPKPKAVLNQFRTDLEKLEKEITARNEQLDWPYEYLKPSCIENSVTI
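Purified human 12hLO at 150 nM in 25 mM Hepes, 0.01% Triton X-100, pH 7.0, preincubated 15 min at room temperature with compound. Reaction started with 40 uM arachidonic acid, 30 min at room temperature. Hydroperoxide measured by Fe-xylenol orange, 573/405 nm absorbance ratio.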
JMJD2A Tudor – blocks the human JMJD2A Tudor domain; AlphaScreen JMJD2A-Tudor / H3K4me3 peptide binding; actives 4.4% (n = 390,000); Potency, µM (highest dose often 114 µM), for inactives: top-dose activity change, negative = inhibition, hits mostly inhibitors; note: % is set by controls: 0 for no effect and ±100 for the full control effect; nearly all actives have a fitted effect of over 50% in size
Sfp inh – blocks B. subtilis Sfp PPTase activity; actives 3.5% (n = 310,000); Potency, µM, without a hit: largest response in the series, negative = inhibition, most hits filed as inhibitors; Biochemical Sfp PPTase activity, qHTS; AID 1490;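 note: the enzyme is Sfp with the accession as filed and its product quenches rhodamine fluorescence; 0% = enzyme reaction without inhibitor and -100% = no enzyme wells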
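Reaction rates are the 30-min fluorescence difference (ex 525, em 598 nm) in wells containing 15 nM Sfp, 5 uM rhodamine-CoA and 12.5 uM BHQ-2-YbbR at pH 7.6 with 10 mM MgCl2.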
G9a block – blocks human histone lysine methyltransferase G9a; AID 504332; Potency, µM (titrated, usually from 102 µM), without a hit: at the top dose activity, negative = inhibition, actives largely listed as inhibitors; G9a H3K9 monomethylation, AlphaScreen, 2 h; actives 8.8% (n = 350,000); note: % is set by controls: 0 for no effect and ±100 for the full control effect; nearly all actives have a fitted effect of over 75% in size
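Step 1: enzyme (final 20 nM) with compound, 15 min RT. Step 2: substrate peptide 500 nM and SAM 20 uM, 2 h RT. Step 3: anti-H3K9me1 antibody and AlphaScreen beads, 10 min, then plate read.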
BAZ2B inh – inhibitors of human BAZ2B bromodomain | AlphaScreen BAZ2B-H3K14Ac peptide displacement | Potency, µM (highest dose often 114 µM), for inactives: at the highest dose activity change, negative = inhibition, most hits filed as inhibitors | actives 4.4% (n = 360,000); note: % is set by controls: 0 for no effect and ±100 for the full control effect; nearly all actives have a fitted effect of over 60% in size
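AlphaScreen luminescence quantifies BAZ2B engagement of H3K14Ac peptide; the protein and biotinylated peptide are both at 50 nM final, buffer PBS pH 7.4 with 0.01% Tween-20, all steps at room temperature.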
* = called active by the depositor; ? = inconclusive; . = not tested or not shown; ! = not confirmed by another sample; [ ] = remark or other dose. In the library only some 8.7% were active in any assay of this set; here they are far more common. Calls come from the whole dose curve; as a rule, active = well fitted curve in the direction sought with a large enough effect; inconclusive = small, poorly fitted or top-dose-only effect, or another doubt; inactive = no such curve, though single readings can be large; an effect the other way counts as inactive or inconclusive. Potency is the fitted concentration of half-maximal effect.

SMILES | HP1b chromo inh | ALOX12 inh | JMJD2A Tudor | Sfp inh | G9a block | BAZ2B inh
CC(C)NC(=O)c1cccc(NC(=O)Nc2ccc(Cl)cc2)c1 | . | -22.6% | . | . | . | .
O=C(c1n[nH]c2ccccc12)N1CC(Oc2ccccc2-c2nc(C3CC3)no2)C1 | . | 15.5% | . | . | . | .
Cn1cc(C(=O)N2CCCC(Cc3noc(-c4cccnc4)n3)C2)cn1 (stereo not drawn) | . | 15.5% | . | . | . | .
O=C(NC(=S)Nc1ccc(S(=O)(=O)Nc2nccs2)cc1)c1ccc(F)cc1 | -23.6% | ? | -33.6% | -17.0% | 10µM* | ?
CCC(CC)c1nnc(NC(=O)Cc2ccccc2[N+](=O)[O-])s1 | -9.4% | 1.2% | -12.7% | 12.4% | 39.8µM* | -28.1%
CCOC(=O)c1ccc(NC(=O)CSc2n[nH]c(-c3ccncc3)n2)cc1 | 39.6% | 2.3% | -8.2% | 10.8% | ? | 0.6%
O=C(c1[nH]nc2c1CCc1ccccc1-2)N1CCC(c2noc(-c3ccncc3)n2)C1 (stereo not drawn) | . | -10.2% | . | . | . | .
CCOc1c(C)cc(-c2ncccc2O)cc1C | 25.4% | -13.9% | 89.1µM*! | 2.9% | -10.9%[59 µM] | -1.0%
COc1ccc(/C=C/c2nc3cc(Cl)ccc3o2)cc1OC | . | 2.5% | . | . | . | .
CC(=O)/C=C(/NCc1ccccc1)C(F)(F)F | . | 5.3% | . | . | . | .
COc1ccc(N2CCN(c3cc(C)c4ccc(O)cc4n3)CC2)cc1 | 15.8% | ? | ? | 11.0% | ? | 44.7µM*
Oc1ccc2ccccc2c1N=Nc1ccccn1 | 8.91µM* | 0.0% | 35.5µM* | -15.0% | 3.16µM* | 3.98µM*
COc1ccc(-c2cc(-c3ccc(OC)c(OC)c3)n[nH]2)c(O)c1 | 8.4% | -21.1% | -29.2% | -2.0% | ? | 3.8%
COC(=O)c1ccc2[nH]c([C@H](C)O)c([C@H](C)O)c2c1 | 34.4% | -1.8% | -18.0% | 9.1% | 44.7µM* | -35.0%
C=C1CN(CC(=O)OC)S(=O)(=O)c2ccccc21 | -16.7% | -11.8% | 89.1µM*! | -14.7% | -11.0%[59 µM] | -6.8%
O=S(=O)(O)c1ccc2cc(N=Nc3cc(S(=O)(=O)O)c4cccnc4c3O)ccc2c1 | . | -28.8%[57.4 µM] | . | . | . | .
COc1cc(OC)c(OC)cc1/C=N/NC(=O)c1cc(-c2cccn2C)n[nH]1 | 27.9% | 0.0% | 14.7% | ? | -42.7%[59 µM] | -27.9%
O=[N+]([O-])c1ccc2c3n([n+]([O-])c2c1)CCN=C3c1ccc(Cl)cc1 | 1.0% | ? | ? | . | -43.5%[2.33 µM] | 50.1µM*
Cc1cc(=O)n2[nH]c(-c3ccc(F)cc3)cc2n1 | 13.7% | 0.0% | -9.5% | 12.0% | -2.8%[59 µM] | 8.3%
COc1ccc(-c2nn(-c3ccccc3)cc2C(=O)Nc2cccc(C(=O)O)c2)cc1[N+](=O)[O-] | -28.4% | ? | 50.1µM* | -5.4% | . | 39.8µM*
CC1CCCCC1NCC#CCOc1ccc(Cl)cc1 (stereo not drawn) | ? | -12.5% | 20µM* | -20.2% | 14.1µM* | 50.1µM*
COc1ccc(-c2nc(C3CC3)nc3c2CCN(Cc2cccn2C)CC3)cc1 | . | 1.0%[6.33 µM] | . | . | . | .
CCCNc1cc(N2CCC(CCC(=O)N3CCN(c4cccc(C)c4)CC3)CC2)ncn1 | . | 7.9% | . | . | . | .
CC(=O)N1CCN(c2cc(-c3noc([C@@H]4CCCN4Cc4ccccc4C)n3)ccn2)CC1 | . | 5.7% | . | . | . | .
CN1CC(=O)N(CC(=O)Nc2ccc(N(C)C)cc2)c2ccccc2C1=O | 17.7% | -6.2% | -26.6% | ? | 14.1µM* | 50.1µM*
COc1cccc(O)c1CN1CCCC12Cc1ccccc1CNC2=O (stereo not drawn) | . | -1.7%[6.33 µM] | . | . | . | .
O=C(Nc1cccs1)OCCN1CCN(Cc2ccccc2)CCC1=O | 35.3% | -6.6% | -13.5% | -7.7% | 44.7µM* | 1.3%
Cc1ccsc1C(=O)N1CCC(C2CCN(S(C)(=O)=O)CC2)C1 (stereo not drawn) | . | 12.7% | . | . | . | .
